The list shows a part of the results. Values without a mark were called inactive.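 Rule for the calls: active = mean inhibition across replicates above a set limit taken from the earlier primary screen (cut at about 11% in these data); inactive = the rest.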

For this experiment, the target named is RNA-editing ligase 1, mitochondrial (Trypanosoma brucei brucei) (UniProt P86926). In words: TbREL1 RNA ligase inhibitors, confirmation, biochemical, FRET fluorescence, triplicate (AID 1117282).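 Note: 0% = REL1 with substrate and DMSO and 100% = REL1 plus control inhibitor NSC42067.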 Conditions: TbREL1 RNA ligation, at 9.66 µM, stronger effect = higher value.
Chain of RNA-editing ligase 1, mitochondrial (Trypanosoma brucei brucei) (P86926 whole entry, looked up): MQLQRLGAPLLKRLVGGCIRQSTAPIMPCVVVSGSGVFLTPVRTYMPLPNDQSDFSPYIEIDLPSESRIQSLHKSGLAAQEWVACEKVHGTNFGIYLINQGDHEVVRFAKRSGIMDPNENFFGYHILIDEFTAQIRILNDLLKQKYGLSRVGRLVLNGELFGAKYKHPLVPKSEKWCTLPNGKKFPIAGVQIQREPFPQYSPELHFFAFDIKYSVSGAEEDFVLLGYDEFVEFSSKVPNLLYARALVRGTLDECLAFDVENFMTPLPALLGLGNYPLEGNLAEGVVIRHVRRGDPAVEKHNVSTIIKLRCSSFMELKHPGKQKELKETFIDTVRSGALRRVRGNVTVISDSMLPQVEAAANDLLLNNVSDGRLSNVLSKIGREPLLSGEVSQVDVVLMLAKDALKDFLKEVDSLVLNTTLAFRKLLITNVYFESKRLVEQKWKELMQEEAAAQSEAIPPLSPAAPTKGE
For orientation: inhibition means the percentage by which the read-out fell short of the control. In the case of `O=c1[nH]c2ccccc2n1C1CCN(C(c2ccccc2)c2nnnn2Cc2ccccc2)CC1` (stereo not drawn), the inhibition is 1.44%.
Regarding `CC1CCCCN1Cc1cccnc1` (stereo not drawn), the inhibition was 5.17%.
With `CN1CCN(c2cc(N3CCNCC3)ccc2[N+](=O)[O-])CC1` the figure was 9.79%.

For the origin of these results see PubChem BioAssay AID1117282 (The Scripps Research Institute Molecular Screening Center, 2014).
